# From PubChem BioAssay (NCATS)
# Results filed as inconclusive are left out. Where a call stands in place of a potency, no number is given. Unmarked numbers belong to inactive results. Calls of active or inactive are those of the source. Calls come from the whole dose curve; as a rule, active = well fitted inhibition curve with a large enough effect; inconclusive = small, poorly fitted or top-dose-only effect; inactive = flat fitted curve, though single readings scatter.
# Tests used:
# PC26 = test: qHTS profiling for inhibitors of Plasmodium falciparum proliferation (AID 504749); note: potency is the fitted concentration of half-maximal effect; details: P. falciparum in erythrocytes, SYBR Green DNA, 72 h; series mostly up to 28.7 µM
# Outline: (§1)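 Readout was DNA-dye fluorescence from lysed cultures, ex 485/em 535 nm. Parasitized red cells had grown 72 h with compound; data scaled between 0.29 uM artemisinin and DMSO wells and corrected using vehicle-only plates.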
# PC49 = test: as above; details: P. falciparum in erythrocytes, SYBR Green DNA, 72 h; series mostly up to 28.7 µM
# Outline: as §1
# TAB109 = test: as above; details: P. falciparum in erythrocytes, SYBR Green DNA, 72 h; series mostly up to 28.7 µM
# Outline: as §1
# TAB113 = test: as above; details: P. falciparum in erythrocytes, SYBR Green DNA, 72 h; series mostly up to 28.7 µM
# Outline: as §1
# TAB165 = test: as above; details: P. falciparum in erythrocytes, SYBR Green DNA, 72 h; series mostly up to 28.7 µM
# Outline: as §1
# W2 = test: as above; details: P. falciparum in erythrocytes, SYBR Green DNA, 72 h; series mostly up to 28.7 µM
# Outline: as §1
# SC27B = test: as above; details: P. falciparum in erythrocytes, SYBR Green DNA, 72 h; series mostly up to 28.7 µM
# Outline: as §1
# CRL-7250 = normal cell line; test: Cytotoxic Profiling of Annotated Libraries Using Quantitative High-Throughput Screening (AID 1296008); details: Five cell lines viability, CellTiter-Glo ATP luminescence, 48-72 h; max response: stronger effect = lower value
# Outline: (§2)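 Cells exposed to compounds for 48 or 72 hr at 37 degrees Celsius. Viability read as ATP-coupled luminescence with CellTiter-Glo after 10 min at room temperature.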
# HEK293 = test: as above; details: Five cell lines viability, CellTiter-Glo ATP luminescence, 48-72 h; max response: stronger effect = lower value
# Outline: as §2
# HaCat = test: as above; details: Five cell lines viability, CellTiter-Glo ATP luminescence, 48-72 h; max response: stronger effect = lower value
# Outline: as §2
# Note: nearly all actives have a fitted effect of over 60% in size.
Structure (SMILES),Potency (PC26),Potency (PC49),Potency (TAB109),Potency (TAB113),Potency (TAB165),Potency (W2),Potency (SC27B),max response (CRL-7250) [%],max response (HEK293) [%],max response (HaCat) [%],outcome (HaCat),outcome (HEK293),outcome (CRL-7250)
CN1C(=O)CCS(=O)(=O)C1c1ccc(Cl)cc1 (stereo unspecified),inactive,inactive,inactive,inactive,inactive,–,–,–,–,–,–,–,–
CCOC(=O)CC(SP(=S)(OC)OC)C(=O)OCC (stereo unspecified),inactive,inactive,inactive,inactive,inactive,inactive,–,–,–,–,–,–,–
C=CCN1C[C@H](C)N([C@H](c2ccc(C(=O)N(CC)CC)cc2)c2cccc(OC)c2)C[C@H]1C,–,–,–,–,–,15.1 µM (active),–,–,–,–,–,–,–
COc1c2c(cc3c1OCO3)CCN(C)C2,inactive,inactive,inactive,inactive,inactive,–,inactive,-2.93,-25.2,-2.59,–,–,–
O=C(N/N=C/c1ccc([N+](=O)[O-])o1)c1cc([N+](=O)[O-])cc([N+](=O)[O-])c1O,–,–,14.1 nM (active),282 nM (active),–,–,141 nM (active),-3.2,1.49,–,inactive,–,–
CC(=O)NC1CCSC1=O (stereo unspecified),–,–,–,–,–,–,–,-4.93,–,-1.96,–,inactive,–
CNCC(=O)c1ccc(O)c(O)c1,–,–,–,–,–,–,–,0.325,3.33,–,inactive,–,–
CCC1(c2ccccc2)C(=O)N(COC)C(=O)N(COC)C1=O,inactive,inactive,–,inactive,inactive,inactive,inactive,-1.83,3.09,3.73,–,–,–
CCN(CCO)CCn1c(Cc2ccccc2)nc2c1c(=O)n(C)c(=O)n2C,–,–,–,–,–,–,–,-2.16,-6.17,–,inactive,–,–
C=C(C)[C@H]1CN[C@H](C(=O)O)[C@H]1CC(=O)O,inactive,inactive,inactive,inactive,inactive,inactive,inactive,1.07,0.123,–,inactive,–,–
Nc1nc(N)nc(NC2CC2)n1,inactive,inactive,inactive,inactive,inactive,inactive,inactive,-14.4,-46.2,–,–,–,–
NC(=O)c1cc([N+](=O)[O-])cc([N+](=O)[O-])c1,–,inactive,inactive,inactive,inactive,–,inactive,–,-2.7,3.87,–,–,inactive
C[N+]1(CCF)[C@@H]2CC[C@H]1CC(OC(=O)C(O)(c1ccccc1)c1ccccc1)C2 (stereo partly specified),–,–,–,–,–,–,–,–,-5.81,–,inactive,–,inactive
COc1ccc2c(c1OC)C(=O)O[C@H]2[C@@H]1c2cc3c(cc2CCN1C)OCO3,inactive,–,–,–,–,–,–,0.738,-2.03,-4.43,–,–,–
C=CCC1(C(C)CC)C(=O)NC(=O)NC1=O (stereo unspecified),–,–,–,–,–,–,–,–,4.61,2.69,–,–,inactive
O=C1OC(c2ccc(O)c(S(=O)(=O)O)c2)(c2ccc(O)c(S(=O)(=O)O)c2)c2c(Br)c(Br)c(Br)c(Br)c21,inactive,inactive,inactive,inactive,inactive,inactive,inactive,-1.01,–,–,inactive,inactive,–
Clc1ccc(C(c2ccc(Cl)cc2)C(Cl)(Cl)Cl)cc1,–,inactive,inactive,–,–,6.01 µM (active),inactive,-9.96,-19.8,1.96,–,–,–
NNc1ccccc1,inactive,inactive,inactive,inactive,inactive,–,inactive,–,3.08,1.05,–,–,inactive
CC(C)(C)NCC(O)c1ccccc1Cl (stereo unspecified),–,12.6 µM (active),–,–,–,6.01 µM (active),–,-15.1,-2.46,-8.54,–,–,–
O=C(O)CCCc1ccc(N(CCCl)CCCl)cc1,inactive,inactive,inactive,inactive,inactive,–,inactive,–,-24.7,–,inactive,–,inactive
c1ccc(N2CCNCC2)cc1,–,–,–,–,–,–,–,4.63,-4.08,–,inactive,–,–
Nc1ccc([As](=O)(O)O)cc1,inactive,inactive,inactive,inactive,inactive,–,inactive,1.05,-6.15,-3.33,–,–,–
C=CCC1([C@H](C)CCC)C(=O)NC(=O)NC1=O,–,–,–,–,–,–,–,1.74,1.82,-2.25,–,–,–
CC(C)NC(C)C,inactive,–,inactive,inactive,inactive,inactive,inactive,1.83,1.45,1.53,–,–,–
CNC(C)(C)Cc1ccccc1,inactive,inactive,inactive,inactive,inactive,inactive,inactive,-3,-3.64,–,inactive,–,–
Nc1ccccc1C(=O)O,inactive,inactive,inactive,inactive,inactive,inactive,inactive,-2.31,-5.49,–,inactive,–,–
O=c1[nH]oc2c1CCNC2,inactive,inactive,inactive,inactive,inactive,inactive,inactive,-16.5,-2.62,–,inactive,–,–
